Screens (PubChem BioAssay)
Shown are actives, neighbours in structure and some others; about 2.3% of the full set was active somewhere.
C diff HTS = C. difficile growth inhibitors, primary screen, HTS. Clostridium difficile clinical isolate growth, OD600, 24 h; stronger effect = lower value. growth activity, negative = inhibition, % at 16 µg/mL (by protocol). 0.25% of 86,000 active;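 active = mean growth activity at or below -80% and every replicate also at or below -80%; inconclusive = mean at or below -80% but some replicate above -80%; inactive = mean growth activity above -80%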;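 also: 0% = DMSO wells and -100% = levofloxacin 16 µg/mL wells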
Pf Dd2 inh = P. falciparum Dd2 growth inhibitors, primary screen, SYBR Green fluorescence, single dose replicates; 72 h; stronger effect = lower value; activity change, % at 10 µM; 2.3% of 94,000 active; AID 1159554, 2015; in the data active = activity change below about -80%; inconclusive = no clear call, values can overlap the other calls
Numbers without * were called inactive; ? = inconclusive; . = not tested or not shown.

SMILES | C diff HTS | Pf Dd2 inh
C[C@@H]1CN([C@@H](C)CO)C(=O)c2cc(NC(=O)CCC(F)(F)F)ccc2O[C@@H]1CN(C)S(C)(=O)=O | 0.2 | 15.4
COCC#Cc1ccc([C@@H]2[C@H](CO)N3CCCCN(S(=O)(=O)c4cccc(OC)c4)C[C@@H]23)cc1 | -4.1 | -45.4
C[C@@H]1CN([C@@H](C)CO)C(=O)c2cc(NC(=O)Nc3cccc4ccccc34)ccc2O[C@@H]1CN(C)Cc1ccccc1 | 3.6 | 4.9
C[C@H]1CN([C@@H](C)CO)C(=O)Cc2cc(N(C)C)ccc2O[C@@H]1CN(C)Cc1ccc(C(=O)O)cc1 | -1.8 | 8.2
CCCC(=O)N1CC2(C1)CN(Cc1cccnc1)[C@H](CO)c1[nH]c3cc(OC)ccc3c12 | 5.6 | -20.9
C[C@H](CO)N1C[C@H](C)[C@@H](CN(C)CC2CCCCC2)Oc2ccc(N(C)C)cc2C1=O | 7.4 | 29.3
CCC(=O)N1CCCCN2[C@H](C1)[C@H](c1ccc(-c3cccc(C#N)c3)cc1)[C@@H]2CO | 4.4 | -18.7
CCC(=O)Nc1ccc2c(c1)OC[C@@H](C)N(C(=O)c1ccccc1F)C[C@@H](C)[C@@H](OC)CN(C)C2=O | -1.5 | .
C[C@H]1CN([C@@H](C)CO)C(=O)c2cccc(NC(=O)C3CCCCC3)c2O[C@H]1CN(C)C(=O)Nc1cccc2ccccc12 | -3.3 | -36.7
Cc1ccc(S(=O)(=O)N(C)C[C@H]2Oc3cc(C#Cc4ccncc4)ccc3S(=O)(=O)N([C@@H](C)CO)C[C@H]2C)cc1 | -2.2 | -82.4*
C[C@@H]1CCCCO[C@H](CN(C)C(=O)Nc2ccc(C(F)(F)F)cc2)[C@@H](C)CN([C@@H](C)CO)C(=O)c2cc(NC(=O)c3ccncc3)ccc2O1 | 2.9 | -62.7
C[C@H](CO)N1C[C@H](C)[C@@H](CN(C)Cc2ccc(Oc3ccccc3)cc2)Oc2ccc(NC(=O)Nc3ccc(F)cc3)cc2CC1=O | 63.0 | -82.1*
COc1ccccc1S(=O)(=O)N(C)C[C@@H]1OCc2ccccc2-c2c(n(C)c3ccccc23)C(=O)N([C@H](C)CO)C[C@H]1C | 0.0 | -70.5
C[C@@H]1CN([C@H](C)CO)C(=O)c2cc(N(C)C)ccc2O[C@@H](C)CCCCO[C@@H]1CN(C)CC1CCCCC1 | 7.5 | -14.5
C[C@@H]1CN([C@H](C)CO)C(=O)c2cc(NC(=O)C3CCCCC3)ccc2O[C@@H](C)CCCCO[C@@H]1CN(C)S(=O)(=O)c1ccc(Cl)cc1 | 4.8 | -85.6*
C[C@H](CO)N1C[C@H](C)[C@H](CN(C)S(=O)(=O)c2ccccc2)Oc2cc(C#Cc3ccncc3)ccc2S1(=O)=O | 2.8 | -79.7
C[C@@H]1CN([C@@H](C)CO)C(=O)Cc2cc(NS(C)(=O)=O)ccc2O[C@H]1CN(C)Cc1ccc(C(=O)Nc2ccccc2N)cc1 | 3.5 | 8.1
C[C@@H]1CCCCO[C@@H](CN(C)Cc2ccc(C(F)(F)F)cc2)[C@@H](C)CN([C@@H](C)CO)C(=O)c2cc(NC(=O)Nc3ccc(C(F)(F)F)cc3)ccc2O1 | 6.9 | -24.3
C[C@@H]1CCCCO[C@@H](CN(C)C(=O)Nc2cccc3ccccc23)[C@H](C)CN([C@H](C)CO)C(=O)c2cc(NS(=O)(=O)c3cn(C)cn3)ccc2O1 | 0.3 | -8.3
COc1ccc(NC(=O)Nc2ccc3c(c2)CC(=O)N([C@@H](C)CO)C[C@@H](C)[C@H](CN(C)CC2CCCCC2)O3)cc1 | -16.7 | -90.4*
C[C@@H]1CN([C@@H](C)CO)C(=O)c2c(c3ccccc3n2C)-c2ccccc2CO[C@H]1CN(C)C(=O)Cc1ccccc1 | -6.5 | -86.3*
Cc1ccc(S(=O)(=O)Nc2ccc3c(c2)CC(=O)N([C@@H](C)CO)C[C@H](C)[C@@H](CN(C)Cc2ccc(C(=O)Nc4ccccc4N)cc2)O3)cc1 | 1.5 | -84.8*
C[C@@H]1CN([C@@H](C)CO)C(=O)c2cc(NC(=O)c3ccncc3)ccc2O[C@@H](C)CCCCO[C@H]1CN(C)Cc1ccc(C(F)(F)F)cc1 | 9.2 | -81.1*
COc1ccc(NC(=O)N[C@H]2CC[C@H](CCNC(=O)c3cc(Cl)cc(Cl)c3)O[C@@H]2CO)cc1 | . | -7.5
C[C@@H]1CN([C@H](C)CO)C(=O)c2cc(NC(=O)Nc3ccccc3)ccc2O[C@@H](C)CCCCO[C@@H]1CN(C)C(=O)Cc1ccccc1 | . | -74.6
COc1ccc(NC(=O)N(C)C[C@H]2Oc3ccc(NC(=O)Nc4ccc(F)cc4)cc3CC(=O)N([C@@H](C)CO)C[C@@H]2C)cc1 | 6.7 | -4.9
C[C@@H]1CN([C@H](C)CO)C(=O)c2cc(NC(=O)Nc3ccc4c(c3)OCO4)ccc2O[C@@H](C)CCCCO[C@@H]1CN(C)S(=O)(=O)c1cccs1 | 10.1 | -91.7*
O=C(c1cccnc1)N1CC(=O)N2[C@@H](CO)[C@H](c3ccc(-c4cccnc4)cc3)[C@@H]2C1 | -3.9 | 36.8
CC(C)NC(=O)N1[C@@H](CO)[C@@H](c2ccccc2)[C@@H]1CNC(=O)CN(C)C | 0.5 | 22.4
CCC(=O)N1CC2(C1)CN(Cc1cccc(Cl)c1)[C@H](CO)c1c2c2ccc(OC)cc2n1C | 14.3 | -92.1*
